Results reported in PubChem BioAssay (NCATS).
Inconclusive results are not listed. Where a call stands in place of a potency, no number is given. Activity calls are given as the source filed them. Calls follow the shape of the dose curve; as a rule, active = well fitted cell-killing curve with a large enough effect; inconclusive = small, poorly fitted or top-dose-only effect, or effect the other way; inactive = flat fitted curve, though single readings scatter.

Tests used:
Test in all cases: Primary qHTS to identify gynecologic anti-cancer compounds using libraries of approved drugs and bioactive compounds (AID 1345084); also: nearly all actives have a fitted effect of over 55% in size
Conditions in all cases: Gynecologic cancer cell panel viability, ATPlite luminescence, 48 h; series mostly up to 57.5 µM
JEG-3 = test system: JEG-3
Method in brief: (§1)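 Cells, 1,000 per well, plated 16 h, then exposed 48 h at 37 C to compounds. Viability by ATPlite luminescence after 15 min at room temperature.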

OV90 = test system: OV90
Method in brief: as §1

PA-1 = test system: PA-1
Method in brief: as §1

SKOV3 = test system: SKOV3
Method in brief: as §1

Tov-21-G = test system: Tov-21-G
Method in brief: as §1

Tov112D = test system: Tov112D
Method in brief: as §1
Potency is read from the fitted curve at half-maximal effect.

C/C=C(\C)C(=O)OCC1OC(OC2OC(COC(=O)/C(C)=C/C)C(OC3OC(CO)C(OC(=O)/C(C)=C/C)C(OC(=O)/C(C)=C/C)C3O)C(O)C2O)C(O)C(O)C1OC1OC(CO)C(OC(=O)/C(C)=C/C)C(OC(=O)/C(C)=C/C)C1O (stereo not drawn)
activity change, negative = cytotoxicity (JEG-3): -2.52% [at 11.6 µM] (inactive) | activity change, negative = cytotoxicity (OV90): -3.76% [at 11.6 µM] (inactive) | activity change, negative = cytotoxicity (PA-1): 0.651% [at 11.6 µM] (inactive) | activity change, negative = cytotoxicity (SKOV3): -11.6% [at 11.6 µM] (inactive) | activity change, negative = cytotoxicity (Tov-21-G): 9.19% [at 11.6 µM] (inactive) | activity change, negative = cytotoxicity (Tov112D): -1.35% [at 11.6 µM] (inactive)

CC(C)CC(=O)O[C@@H]1OC=C(CO[C@@H]2O[C@H](CO)[C@@H](O)[C@H](O)[C@H]2O)[C@H]2[C@@H]3O[C@H]3[C@@](O)(CO)[C@@H]12
Potency (JEG-3): inactive | Potency (OV90): inactive | Potency (PA-1): inactive | Potency (SKOV3): inactive | Potency (Tov-21-G): inactive | Potency (Tov112D): inactive

C=C[C@H]1[C@H](O[C@@H]2O[C@H](CO)[C@@H](O)[C@H](O)[C@H]2O)OC=C(C(=O)OC)[C@H]1C[C@@H]1c2cc(O)c(O)cc2CCN1C(C)=O
Potency (JEG-3): inactive | Potency (OV90): inactive | Potency (PA-1): inactive | Potency (SKOV3): inactive | Potency (Tov-21-G): inactive | Potency (Tov112D): inactive

CC(C)CC1NC(=O)C2CC3(O)c4ccccc4NC3N2C1=O (stereo not drawn)
Potency (JEG-3): inactive | Potency (OV90): inactive | Potency (PA-1): inactive | Potency (SKOV3): inactive | Potency (Tov-21-G): inactive | Potency (Tov112D): inactive

C=C1CCC2C(C)(COC(C)=O)CCCC2(C)C1CCC(C)CC(=O)O (stereo not drawn)
Potency (JEG-3): inactive | Potency (OV90): inactive | Potency (PA-1): inactive | Potency (SKOV3): inactive | Potency (Tov-21-G): inactive | Potency (Tov112D): inactive

CC(NC(=O)C(O)C(C)C)C(=O)NC1C(=O)N(C)CCc2ccccc21 (stereo not drawn)
Potency (JEG-3): inactive | Potency (OV90): inactive | Potency (PA-1): inactive | Potency (SKOV3): inactive | Potency (Tov-21-G): inactive | Potency (Tov112D): inactive

COc1cc2c(c(OC)c1CC=C(C)C)C[C@H](c1ccc(O)cc1O)CO2
Potency (JEG-3): inactive | Potency (OV90): inactive | Potency (PA-1): inactive | Potency (SKOV3): inactive | Potency (Tov-21-G): inactive | Potency (Tov112D): inactive

CC[C@@H](O)C[C@@H]1C(C)=C[C@@H]2CCCC[C@@H]2[C@@]1(C)C(=O)O
Potency (JEG-3): inactive | Potency (OV90): inactive | Potency (PA-1): inactive | Potency (SKOV3): inactive | Potency (Tov-21-G): inactive | Potency (Tov112D): inactive

NCCCNc1ccc(Nc2nccc(Nc3cc(C4CC4)[nH]n3)n2)cc1
Potency (JEG-3): inactive | Potency (OV90): 8.91 µM (active) | Potency (PA-1): 1.12 µM (active) | Potency (SKOV3): 7.08 µM (active) | Potency (Tov-21-G): 3.98 µM (active) | Potency (Tov112D): 2.82 µM (active)

CC(C)CCC[C@@H](C)[C@H]1CC[C@H]2[C@@H]3CC(=O)[C@H]4C[C@@H](O)CC[C@]4(C)[C@H]3CC[C@]12C
Potency (JEG-3): inactive | Potency (OV90): inactive | Potency (PA-1): inactive | Potency (SKOV3): inactive | Potency (Tov-21-G): inactive | Potency (Tov112D): inactive

CCOC(=O)c1sc(NC(=O)[C@H](C(C)C)n2c(=O)[nH]c3ccccc3c2=O)nc1C
Potency (JEG-3): inactive | Potency (OV90): inactive | Potency (PA-1): inactive | Potency (SKOV3): inactive | Potency (Tov-21-G): inactive | Potency (Tov112D): inactive

COC(=O)CCc1cc2ccoc2c(OC)c1O[C@@H]1O[C@H](CO)[C@@H](O)[C@H](O)[C@H]1O
Potency (JEG-3): inactive | Potency (OV90): inactive | Potency (PA-1): inactive | Potency (SKOV3): inactive | Potency (Tov-21-G): inactive | Potency (Tov112D): inactive

OC/C=C/c1ccc(O[C@@H]2O[C@H](CO)[C@@H](O)[C@H](O)[C@H]2O)cc1
Potency (JEG-3): inactive | Potency (OV90): inactive | Potency (PA-1): inactive | Potency (SKOV3): inactive | Potency (Tov-21-G): inactive | Potency (Tov112D): inactive

C[C@@H]1[C@H]2[C@H](O[C@@H]3O[C@H](CO)[C@@H](O)[C@H](O)[C@H]3O)OC=C(C(=O)O)[C@H]2C[C@@H]1O
Potency (JEG-3): inactive | Potency (OV90): inactive | Potency (PA-1): inactive | Potency (SKOV3): inactive | Potency (Tov-21-G): inactive | Potency (Tov112D): inactive

CC1CC(O)C2(OC1=O)OC1C(O)C3C4CCC5CC(OC6OC(CO)C(O)C(O)C6OC6OC(C)C(O)C(O)C6O)CCC5(C)C4CCC3(C)C1C2C (stereo not drawn)
Potency (JEG-3): inactive | Potency (OV90): inactive | Potency (PA-1): inactive | Potency (SKOV3): inactive | Potency (Tov-21-G): inactive | Potency (Tov112D): inactive

CC1(C)CCCC2(C)C1C(O)C=C(CO)C2(O)CO (stereo not drawn)
Potency (JEG-3): inactive | Potency (OV90): inactive | Potency (PA-1): inactive | Potency (SKOV3): inactive | Potency (Tov-21-G): inactive | Potency (Tov112D): inactive

c1ccc(-c2ncc(CN3CCN(c4ncccn4)CC3)[nH]2)cc1
Potency (JEG-3): inactive | Potency (OV90): inactive | Potency (PA-1): inactive | Potency (SKOV3): inactive | Potency (Tov-21-G): inactive | Potency (Tov112D): inactive

c1ccc(-c2csc(N3CCOCC3)n2)cc1
Potency (JEG-3): inactive | Potency (OV90): inactive | Potency (PA-1): inactive | Potency (SKOV3): inactive | Potency (Tov-21-G): inactive | Potency (Tov112D): inactive

Nc1nc2c(c(=O)[nH]1)C[C@@H](CCc1ccc(C(=O)N[C@@H](CCC(=O)O)C(=O)O)cc1)CN2
Potency (JEG-3): 10 µM (active) | Potency (OV90): 0.501 µM (active) | Potency (PA-1): 0.282 µM (active) | Potency (SKOV3): inactive | Potency (Tov-21-G): 0.1 µM (active) | Potency (Tov112D): 1.26 µM (active)

COC(=O)C1=COC(OC2OC(CO)C(O)C(O)C2O)C2C1C=CC2(O)CO (stereo not drawn)
Potency (JEG-3): inactive | Potency (OV90): inactive | Potency (PA-1): inactive | Potency (SKOV3): inactive | Potency (Tov-21-G): inactive | Potency (Tov112D): inactive

CCCN1CCN(c2ccc(C(=O)NC3(C(=O)NCC#N)CCCCC3)cc2)CC1
Potency (JEG-3): inactive | Potency (OV90): inactive | Potency (PA-1): inactive | Potency (SKOV3): inactive | Potency (Tov-21-G): inactive | Potency (Tov112D): inactive

O=C(O[C@H]1[C@@H]2C[C@@H]3OC[C@](O)([C@@H]1Cl)[C@H]2C(O[C@@H]1O[C@H](CO)[C@@H](O)[C@H](O)[C@H]1O)O3)c1ccc(O)c(O)c1 (stereo partly drawn)
Potency (JEG-3): inactive | Potency (OV90): inactive | Potency (PA-1): inactive | Potency (SKOV3): inactive | Potency (Tov-21-G): inactive | Potency (Tov112D): inactive

CC1(C)CC2C(O)c3cocc3CC(C)(O)C2C1 (stereo not drawn)
Potency (JEG-3): inactive | Potency (OV90): inactive | Potency (PA-1): inactive | Potency (SKOV3): inactive | Potency (Tov-21-G): inactive | Potency (Tov112D): inactive

Cc1cc(C)c2c(N)c(C(=O)NCc3ccc(Cl)cc3)sc2n1
Potency (JEG-3): inactive | Potency (OV90): inactive | Potency (PA-1): inactive | Potency (SKOV3): inactive | Potency (Tov-21-G): inactive | Potency (Tov112D): inactive

Cc1cc(Nc2nc(NC(C)c3ncc(F)cn3)ncc2Cl)n[nH]1 (stereo not drawn)
Potency (JEG-3): inactive | Potency (OV90): inactive | Potency (PA-1): inactive | Potency (SKOV3): inactive | Potency (Tov-21-G): inactive | Potency (Tov112D): inactive

O=C(Nc1ccn[nH]1)c1c(F)cccc1F
Potency (JEG-3): inactive | Potency (OV90): inactive | Potency (PA-1): inactive | Potency (SKOV3): inactive | Potency (Tov-21-G): inactive | Potency (Tov112D): inactive

CC(C)C(CO)Nc1nc(Nc2ccc(C(=O)O)c(Cl)c2)c2ncn(C(C)C)c2n1 (stereo not drawn)
Potency (JEG-3): inactive | Potency (OV90): inactive | Potency (PA-1): inactive | Potency (SKOV3): inactive | Potency (Tov-21-G): inactive | Potency (Tov112D): inactive

COc1c2c(c(C)c3c1C(=O)OC3)O[C@@]1(C)CC(O)C(C(C)(C)O)[C@](C)(CCC(=O)O)[C@H]1C2 (stereo partly drawn)
Potency (JEG-3): inactive | Potency (OV90): inactive | Potency (PA-1): inactive | Potency (SKOV3): inactive | Potency (Tov-21-G): 6.31 µM (active) | Potency (Tov112D): inactive

COC(=O)C1=CO[C@@H](O[C@@H]2O[C@H](CO[C@@H]3O[C@H](COC(=O)/C=C/c4cc(OC)c(O)c(OC)c4)[C@@H](O)[C@H](O)[C@H]3O)[C@@H](O)[C@H](O)[C@H]2O)[C@@H]2C(CO)=CC[C@H]12
Potency (JEG-3): inactive | Potency (OV90): inactive | Potency (PA-1): inactive | Potency (SKOV3): inactive | Potency (Tov-21-G): inactive | Potency (Tov112D): inactive

COc1cc(C(=O)O)ccc1OC1OC(CO)C(O)C(O)C1O (stereo not drawn)
Potency (JEG-3): inactive | Potency (OV90): inactive | Potency (PA-1): inactive | Potency (SKOV3): inactive | Potency (Tov-21-G): inactive | Potency (Tov112D): inactive

CC(O)CO[C@@H]1O[C@H](CO)[C@@H](O)[C@H](O)[C@H]1O (stereo partly drawn)
Potency (JEG-3): inactive | Potency (OV90): inactive | Potency (PA-1): inactive | Potency (SKOV3): inactive | Potency (Tov-21-G): inactive | Potency (Tov112D): inactive

O=C(Nc1ccc(-c2ccncc2)cc1)N[C@H](CO)c1ccccc1
Potency (JEG-3): inactive | Potency (OV90): inactive | Potency (PA-1): inactive | Potency (SKOV3): inactive | Potency (Tov-21-G): inactive | Potency (Tov112D): inactive

C[C@@H]1C[C@@H](O)[C@@]23CO[C@@H](O)[C@@H]2CCC[C@@H]3[C@@]12C[C@@H](c1ccoc1)OC2=O
Potency (JEG-3): inactive | Potency (OV90): inactive | Potency (PA-1): inactive | Potency (SKOV3): inactive | Potency (Tov-21-G): inactive | Potency (Tov112D): inactive
